# Bioassay records: PubChem, National Center for Advancing Translational Sciences (NCATS)
# MmCpn inh = Inhibitors of TCP-1 ring complex (TRiC) of Methanococcus maripaludis (MmCpn): qHTS | purified Mm-Cpn ATPase, ADP Transcreener TR-FRET | Potency, µM (titrated, usually from 76.9 µM), inactives show at the highest dose activity, negative = inhibition, most hits filed as inhibitors | Chaperonin Mm-Cpn (Methanococcus maripaludis) | 0.031% of 330,000 active; active = well fitted inhibition curve with a large enough effect; inconclusive = small, poorly fitted or top-dose-only effect; also: potency is read from the fitted curve at half-maximal effect; % is scaled to controls: 0 for no effect and ±100 for the full control effect; nearly all actives have a fitted effect of over 80% in size
#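 Reaction buffer contained 30 mM Tris pH 7.4, 100 mM KCl, 5 mM MgCl2 and 1 mM DTT. Mm-CPN (25 nM final) hydrolysed 10 uM ATP over 30 min at 37°C; ADP was read by HTRF.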
# uPA generation = qHTS for Inhibitors of Cell Surface uPA Generation; Potency, µM (highest dose often 38.3 µM), for inactives: top-dose activity change, negative = inhibition, hits mostly inhibitors; AID 540303, 2011; cell surface uPA generation assay, qHTS; 0.31% of 330,000 active; active = well fitted inhibition curve with a large enough effect; inconclusive = small, poorly fitted or top-dose-only effect; inactive = no such curve, though single readings can be large or run the other way; tested in mouse RAW 264.7 cells; also: potency is read from the fitted curve at half-maximal effect; % is scaled to controls: 0 for no effect and ±100 for the full control effect; nearly all actives have a fitted effect of over 55% in size
# TSHR antagonist = Antagonists of the Thyroid Stimulating Hormone Receptor: HTS campaign. TSHR-expressing cells, TSH-stimulated cAMP HTRF, 2 h; active compounds read low. activity change, negative = inhibition, % at 11.5 µM. 0.2% of 330,000 active. AID 504810, 2011;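 active = activity change below a set negative limit, meaning inhibition stronger than a set level, cut at about -70% in these data; inconclusive = activity change between two set negative limits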; also: % is scaled to controls: 0 for no effect and ±100 for the full control effect
# Target sequence (P16473 whole entry, looked up): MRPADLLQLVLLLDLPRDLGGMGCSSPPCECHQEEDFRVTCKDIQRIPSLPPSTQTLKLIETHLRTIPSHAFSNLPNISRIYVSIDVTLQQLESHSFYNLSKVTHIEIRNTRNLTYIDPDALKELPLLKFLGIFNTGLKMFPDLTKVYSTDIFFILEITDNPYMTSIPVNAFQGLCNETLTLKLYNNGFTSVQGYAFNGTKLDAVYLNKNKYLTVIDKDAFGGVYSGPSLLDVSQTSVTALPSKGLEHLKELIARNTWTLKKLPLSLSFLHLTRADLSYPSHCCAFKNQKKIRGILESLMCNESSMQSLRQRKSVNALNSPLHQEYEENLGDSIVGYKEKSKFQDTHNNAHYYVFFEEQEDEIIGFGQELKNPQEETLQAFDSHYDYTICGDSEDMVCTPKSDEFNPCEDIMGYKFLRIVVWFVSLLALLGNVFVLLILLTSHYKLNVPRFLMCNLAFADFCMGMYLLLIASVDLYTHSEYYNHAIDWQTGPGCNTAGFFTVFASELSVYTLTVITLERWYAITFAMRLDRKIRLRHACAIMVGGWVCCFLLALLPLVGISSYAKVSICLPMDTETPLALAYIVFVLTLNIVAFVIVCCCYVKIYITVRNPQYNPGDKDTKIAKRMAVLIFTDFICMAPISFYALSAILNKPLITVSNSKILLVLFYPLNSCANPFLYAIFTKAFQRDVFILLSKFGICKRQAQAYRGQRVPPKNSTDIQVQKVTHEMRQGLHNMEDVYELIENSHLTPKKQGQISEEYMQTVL
#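 Read-out is FRET at 665 nm (cryptate excitation 337 nm) from a cryptate-tagged anti-cAMP antibody, competed by cell cAMP against cAMP-d2. Compounds are tested on freshly harvested TSHR cells challenged with 4nM TSH (EC80) for 2 hours at 37 deg C.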
# CCT modulator = High-Throughput Screening for Modulators of Cytosolic Chaperonin Activity | activity change, % (concentration not given with the values), hits read low | purified chaperonin ATPase assay, HTRF ADP detection, 30 min | 0.3% of 360,000 active | AID 651819, 2012; in the data active = activity change below about -30%; also: % is scaled to controls: 0 for no effect and ±100 for the full control effect
#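 ATPase activity: ADP formed was measured by HTRF Transcreener (665/615 nm ratio) after 30 min at 37 deg C with 10 uM ATP. Compounds screened at one 76 uM concentration against 40 or 20 nM TRiC in Tris pH 7.4/KCl/MgCl2/DTT buffer.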
# gsp ag = qHTS for Agonist of gsp, the Etiologic Mutation Responsible for Fibrous Dysplasia/McCune-Albright Syndrome: qHTS | 0.13% of 340,000 active | gsp mutant cells, cAMP HTRF, 30 min | Potency, µM (doses to about 76.9 µM), inactives show at the highest dose activation (cAMP increase), actives largely listed as activators; active = well fitted activation curve with a large enough effect; inconclusive = small, poorly fitted or top-dose-only effect, or another doubt; inactive = no such curve, though single readings can be large or run the other way; cell line not stated here;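 also: phosphodiesterase inhibitor Ro 20-1724 added with compounds to block cAMP breakdown; potency is read from the fitted curve at half-maximal effect; nearly all actives have a fitted effect of over 60% in size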
#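 Cells stably selected in G418 were plated at 2000/well, grown 16-24 hr, then given compounds in DMSO with the PDE inhibitor […] (300 uM solution added) for 30 min at 37C; cAMP was read by HTRF.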
# gsp antag = qHTS for Antagonists of gsp, the Etiologic Mutation Responsible for Fibrous Dysplasia/McCune-Albright Syndrome: qHTS; Potency, µM (top dose mostly 76.9 µM), without a hit: at the top dose activity change, negative = inhibition, actives largely listed as inhibitors; 0.4% of 340,000 active; gsp-mutant cells, cAMP HTRF, 30 min; calls by dose curve; cell line not stated here;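 also: intracellular cAMP measured with PDE inhibitor Ro 20-1724 present during compound exposure; potency is read from the fitted curve at half-maximal effect; % is scaled to controls: 0 for no effect and ±100 for the full control effect; nearly all actives have a fitted effect of over 65% in size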
#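 HTRF cAMP measurement after 30 min RT detection following 30 min, 37C compound treatment alongside […] (added as 300 uM solution) in G418-selected cells seeded at 2000/well and grown 16–24 h.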
# Numbers without * were called inactive; ? = inconclusive; nt = not tested or not shown; [ ] = remark or other dose. In the library only some 1.2% were active in any assay of this set; here they are far more common.
SMILES,MmCpn inh,uPA generation,TSHR antagonist,CCT modulator,gsp ag,gsp antag
Cc1sc(NC(=O)/C=C/c2ccc3c(c2)OCO3)nc1-c1ccccc1,-2%,-2%,?,1,-37%,?
Cc1ccc(SCC(=O)Nc2cc([N+](=O)[O-])ccc2O)cc1,3%,1%,-19,0,-28%[15.4 µM],50µM*
O=C(/C(=N\Nc1ccc([N+](=O)[O-])cc1)Sc1nnnn1-c1ccccc1)c1ccccc1,2%,-6%,-43,-1,-61%,?
O=S(=O)(Nc1cccc(-c2ccc(N3CCCCCC3)nn2)c1)c1cccc(F)c1,-6%,20%,-19,-2,6%,?
COc1ccccc1N1CCN(C(=O)c2noc(C)c2[N+](=O)[O-])CC1,0%,-6%,19,0,1%,10%
CCOC(=O)c1cc(OC(=O)c2cccc([N+](=O)[O-])c2)n(-c2ccccc2)n1,0%,nt,3,-35*,?,-19%
O=C(COC(=O)/C=C/C(=O)N1CCN(c2ccccc2)CC1)NC(c1ccccc1)c1ccccc1,2%,6.3µM*,22,-3,-69%,-8%
COc1ccc(-c2nc(Cn3c(SCc4ccc(C)cc4)nc4ccncc43)c(C)o2)cc1OC,-24%,8.9µM*,-12,-1,26%,0%
COc1cc(CN2CC(=O)N(c3ccccc3Cl)C2=S)cc(OC)c1OC,0%,-4%,-11,-3,-16%,35µM*
Cc1cccc(OCC(=O)Nc2ccccc2C(F)(F)F)c1,1%,6%,-4,-1,-48%,14%
O=C(CCc1ccccc1Cl)N1CCN(S(=O)(=O)c2ccccc2)CC1,0%,11%,-9,-5,-4%,10µM*
Fc1ccccc1/C=C/c1ccc2ccccc2n1,-1%,11µM*,-1,-1,24%,-4%
CCCCCN1C=CC(=C2C(=O)c3ccccc3C2=O)C=C1,2%,0.022µM*,2,-1,-7%,3%
O=C(CSc1nnc(-c2ccncc2)o1)Nc1cc(F)ccc1F,0%,2%,-5,-119*,18%,3%
Cc1ccc(-c2cc(C(=O)N3CCN(c4ccccc4O)CC3)c3ccccc3n2)cc1,1%,-4%,9,1,12%[15.4 µM],-16%
CCO/C=C1/C(=O)N(C(C)=O)c2ccccc21,-1%,nt,8,0,0%,-1%
Cc1c(C)c2ccc(OCC(=O)c3ccccc3)cc2oc1=O,-5%,-4%,-2,-3,?,35µM*
COc1ccc(OC)c2sc(NC(=O)CCS(=O)(=O)c3ccccc3)nc12,nt,7.1µM*,nt,1,?,-11%
CCCc1ccc(-c2cc(C(=O)N3CCN(c4ccccn4)CC3)c3ccccc3n2)cc1,0%,7.1µM*,-18,-3,3%,-7%
Cc1cc(Br)c(OCc2ccc(C(=O)N/N=C/c3ccc[nH]3)cc2)c(Br)c1,0%,0.18µM*,29,1,8%,7%
CCOc1ccc(N(CC(=O)OC)S(=O)(=O)c2ccc3c(c2)n(C)c(=O)c(=O)n3C)cc1,-1%,0%,12,0,-5%,-7%
CCCc1nc(SCC(=O)N2CCC(Cc3ccccc3)CC2)c2c(=O)n(C)c(=O)n(C)c2n1,0%,8%,0,1,?,25µM*
O=C(c1ccsc1)N1CCN(C(=O)c2cccs2)CC1,-1%,-2%,4,0,-6%,10%
O=C(NC1CCCCC1)c1cc(-c2ccccc2O)on1,0%,1%,-80*,2,5%[15.4 µM],1%
CC(C)Oc1ccc(CCNC(=O)C2CCC(=O)N(C3CCCCCC3)C2)cc1 (centres undefined),0%,-2%,-15,-3,?,-1%
SMILES,MmCpn inh,uPA generation,TSHR antagonist,CCT modulator,gsp ag,gsp antag
CCOc1ccc(-c2nc(CSCC(=O)N3CCN(c4cccc(OC)c4)CC3)c(C)o2)cc1,-7%,-24%,-33,-4,?,40µM*
O=[N+]([O-])c1ccc(NC(=S)NCCc2ccc(Cl)cc2)cc1,2%,-11%,-75*,-3,1%,-12%
O=S(=O)(Nc1ccc(-c2ccc(N3CCOCC3)nn2)cc1)c1ccc(Cl)c(Cl)c1,-2%,3%,-34,-2,19%[15.4 µM],35µM*
O=C(NCc1cc([N+](=O)[O-])ccc1O)c1cc(-c2ccncc2)nc2ccccc12,-1%,9%,-34,-1,?,40µM*
O=C(C1=C[C@H](c2ccccc2)C[C@H](OCc2ccc(CO)cc2)O1)N1CCCCCCC1,nt,nt,17,nt,nt,nt
CC(=O)c1cccc(NC(=S)NC(=O)c2ccc(C)cc2)c1,-2%,-5%,-7,3,-3%[15.4 µM],-10%
CC(=O)c1c(C)[nH]c(C(=O)OCC(=O)Nc2ccc(Cl)c(S(=O)(=O)N(C)C)c2)c1C,3%,-13%,-5,1,37%,40µM*
C/C(=N\N=C1/SC(CC(=O)O)C(=O)N1c1ccccc1)c1ccc(C)cc1 (centres undefined),?,1%,-7,-3,-26%,25µM*
C=CCn1c(SCC(=O)Nc2cc(C)on2)nc2sc3c(c2c1=O)CCCC3,-7%,8%,-7,-65*,17%,11%
Cc1c(C(=O)OCc2ccccc2)[nH]c2c1C(=O)CC(c1ccco1)C2 (centres undefined),-13%,1µM*,-8,0,?,15%
Cc1ccc(Cl)cc1Nc1nc(-c2sc(NC(=O)c3ccco3)nc2C)cs1,-17%,7.9µM*,-2,0,7%,-11%
O=C(Nc1ccc(F)cc1)c1cncs1,-1%,7%,-8,-5,14%[15.4 µM],11%
CC(C)CCn1c(-c2nonc2N)nc2ccccc21,1%,-2%,10,0,-22%,28µM*
COc1ccc(/C=C(/CC(=O)NCc2ccc(Cl)cc2)c2nc3ccccc3s2)cc1,?,-2%,-10,3,10%,1%
COc1cccc(CNC(=O)CCCC(=O)NC(C)CCc2ccccc2)c1 (centres undefined),1%,-2%,-130*,1,-41%,-2%
Cc1nc(SCC(=O)NCC2CCCO2)c2cc(-c3ccccc3)sc2n1 (centres undefined),-12%,8.9µM*,-39,0,11%,-10%
O=C(COc1ccc(Cl)cc1)NNC(=S)NCc1ccccc1,4%,-2%,16,-1,-1%[15.4 µM],nt
